Data published in publication PMC9838217, “Structure of SALL4 zinc finger domain reveals link between AT-rich DNA binding and Okihiro syndrome”.
Substitutions are numbered along the chain they refer to.

Experiments:
Test in all cases: HT-SELEX; high values mean tight binding
Conditions in all cases: protein: recombinant; vector His6-GST; dsDNA, one strand shown
[1] = biological target: T1, SALL4 ZFC4 WT (HT-SELEX) (Mus musculus, UniProt Q8BX22 870-940)
T1 sequence: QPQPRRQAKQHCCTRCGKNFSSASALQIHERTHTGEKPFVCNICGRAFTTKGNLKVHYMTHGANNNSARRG
Outline: (§1)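 Purified recombinant mouse SALL4 zinc finger cluster 4 (residues 870–940, 1 µg) was incubated with library DNA (1.5 µg first cycle, 200 ng later) in 100 µl buffer (10 mM Tris–HCl pH 7.5, 50 mM NaCl, poly(dI-dC), DTT) for 10 min at room temperature. Ni2+ bead-captured complexes were washed, PCR-amplified and reselected for up to 6 cycles, in triplicate, then MiSeq-sequenced and scanned for 6-mers. Binding signal is each canonical k-mer's read fraction as fold change versus the initial random library.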

[2] = biological target: T2, SALL4 ZFC4 R900W (HT-SELEX) (Mus musculus, UniProt Q8BX22 870-940, R900W)
T2 sequence: T1 sequence with R31W
Outline: as §1

[3] = biological target: T3, SALL4 ZFC4 G921D (HT-SELEX) (Mus musculus, UniProt Q8BX22 870-940, G921D)
T3 sequence: T1 sequence with G52D
Outline: as §1

Sequence CATCAA has a binding signal [1] of 1.23 ± 0.0349 fold-change vs cycle 0, a binding signal [2] of 1.37 ± 0.0542 fold-change vs cycle 0 and a binding signal [3] of 1.32 ± 0.0556 fold-change vs cycle 0.
For AGATAA, the binding signal [1] was 2.16 ± 0.129 fold-change vs cycle 0, the binding signal [2] was 2.17 ± 0.195 fold-change vs cycle 0 and the binding signal [3] was 1.87 ± 0.206 fold-change vs cycle 0.
For ATGTAA, the binding signal [1] was 2.3 ± 0.158 fold-change vs cycle 0, the binding signal [2] was 2.09 ± 0.134 fold-change vs cycle 0 and the binding signal [3] was 1.83 ± 0.187 fold-change vs cycle 0.
For ATCCTC, the binding signal [1] was 0.944 ± 0.0401 fold-change vs cycle 0, the binding signal [2] was 1.06 ± 0.0699 fold-change vs cycle 0 and the binding signal [3] was 1.09 ± 0.0423 fold-change vs cycle 0.
TCGGAA was tested, and the binding signal [1] was 0.681 ± 0.041 fold-change vs cycle 0, the binding signal [2] was 0.761 ± 0.0268 fold-change vs cycle 0 and the binding signal [3] was 0.862 ± 0.0635 fold-change vs cycle 0.
Sequence ATATCG has a binding signal [1] of 1.31 ± 0.0501 fold-change vs cycle 0, a binding signal [2] of 1.15 ± 0.0369 fold-change vs cycle 0 and a binding signal [3] of 1.194 ± 0.00992 fold-change vs cycle 0.
AATGGC showed a binding signal [1] of 0.467 ± 0.0217 fold-change vs cycle 0, a binding signal [2] of 0.534 ± 0.0101 fold-change vs cycle 0 and a binding signal [3] of 0.662 ± 0.067 fold-change vs cycle 0.
With CAATTA the binding signal [1] was 1.91 ± 0.128 fold-change vs cycle 0, the binding signal [2] was 1.83 ± 0.147 fold-change vs cycle 0 and the binding signal [3] was 1.71 ± 0.164 fold-change vs cycle 0.
AAGACC gave a binding signal [1] of 0.72 ± 0.0283 fold-change vs cycle 0, a binding signal [2] of 0.834 ± 0.0193 fold-change vs cycle 0 and a binding signal [3] of 0.911 ± 0.0351 fold-change vs cycle 0.
With ACCTCT the binding signal [1] was 0.859 ± 0.0231 fold-change vs cycle 0, the binding signal [2] was 0.978 ± 0.0308 fold-change vs cycle 0 and the binding signal [3] was 1.02 ± 0.0211 fold-change vs cycle 0.
For CATTCC, the binding signal [1] was 0.85 ± 0.0367 fold-change vs cycle 0, the binding signal [2] was 0.949 ± 0.0747 fold-change vs cycle 0 and the binding signal [3] was 0.981 ± 0.031 fold-change vs cycle 0.
ACTATA gave a binding signal [1] of 2.18 ± 0.121 fold-change vs cycle 0, a binding signal [2] of 1.98 ± 0.101 fold-change vs cycle 0 and a binding signal [3] of 1.76 ± 0.177 fold-change vs cycle 0.
Sequence AGCAGA has a binding signal [1] of 0.694 ± 0.0089 fold-change vs cycle 0, a binding signal [2] of 0.815 ± 0.0131 fold-change vs cycle 0 and a binding signal [3] of 0.857 ± 0.0135 fold-change vs cycle 0.
Work on CTGTAA yielded a binding signal [1] of 1.29 ± 0.062 fold-change vs cycle 0, a binding signal [2] of 1.42 ± 0.0769 fold-change vs cycle 0 and a binding signal [3] of 1.33 ± 0.121 fold-change vs cycle 0.
In the case of AATAGC, the binding signal [1] is reported as 1 ± 0.0454 fold-change vs cycle 0, the binding signal [2] is reported as 1.07 ± 0.0474 fold-change vs cycle 0 and the binding signal [3] is reported as 1.11 ± 0.00486 fold-change vs cycle 0.
With ATTTAA the binding signal [1] was 3.2 ± 0.134 fold-change vs cycle 0, the binding signal [2] was 2.48 ± 0.146 fold-change vs cycle 0 and the binding signal [3] was 2.15 ± 0.212 fold-change vs cycle 0.
Sequence AACAGG has a binding signal [1] of 0.801 ± 0.0521 fold-change vs cycle 0, a binding signal [2] of 0.937 ± 0.0272 fold-change vs cycle 0 and a binding signal [3] of 0.942 ± 0.0148 fold-change vs cycle 0.
Sequence AAATCT has a binding signal [1] of 1.82 ± 0.0976 fold-change vs cycle 0, a binding signal [2] of 1.85 ± 0.0812 fold-change vs cycle 0 and a binding signal [3] of 1.72 ± 0.124 fold-change vs cycle 0.
For AACTCT, the binding signal [1] was 1.39 ± 0.0293 fold-change vs cycle 0, the binding signal [2] was 1.52 ± 0.0171 fold-change vs cycle 0 and the binding signal [3] was 1.47 ± 0.0843 fold-change vs cycle 0.
In the case of AGGTCC, the binding signal [1] is reported as 0.419 ± 0.0296 fold-change vs cycle 0, the binding signal [2] is reported as 0.53 ± 0.0164 fold-change vs cycle 0 and the binding signal [3] is reported as 0.632 ± 0.0514 fold-change vs cycle 0.
With TCGAAA the binding signal [1] was 0.999 ± 0.0813 fold-change vs cycle 0, the binding signal [2] was 1.02 ± 0.0328 fold-change vs cycle 0 and the binding signal [3] was 1.06 ± 0.0355 fold-change vs cycle 0.
Work on TAGTAA yielded a binding signal [1] of 2.21 ± 0.0521 fold-change vs cycle 0, a binding signal [2] of 2.24 ± 0.0692 fold-change vs cycle 0 and a binding signal [3] of 1.89 ± 0.181 fold-change vs cycle 0.
CTTCCC was tested, and the binding signal [1] was 0.499 ± 0.032 fold-change vs cycle 0, the binding signal [2] was 0.599 ± 0.0427 fold-change vs cycle 0 and the binding signal [3] was 0.656 ± 0.0665 fold-change vs cycle 0.
For AAAACC, the binding signal [1] was 0.956 ± 0.0539 fold-change vs cycle 0, the binding signal [2] was 1.05 ± 0.0465 fold-change vs cycle 0 and the binding signal [3] was 1.1 ± 0.0332 fold-change vs cycle 0.
ACATAA was tested, and the binding signal [1] was 2.21 ± 0.177 fold-change vs cycle 0, the binding signal [2] was 1.96 ± 0.0742 fold-change vs cycle 0 and the binding signal [3] was 1.75 ± 0.158 fold-change vs cycle 0.
Sequence CCTAGA has a binding signal [1] of 0.844 ± 0.0425 fold-change vs cycle 0, a binding signal [2] of 0.937 ± 0.0552 fold-change vs cycle 0 and a binding signal [3] of 0.97 ± 0.04 fold-change vs cycle 0.
With TGATAA the binding signal [1] was 2.35 ± 0.175 fold-change vs cycle 0, the binding signal [2] was 2.08 ± 0.2 fold-change vs cycle 0 and the binding signal [3] was 1.87 ± 0.208 fold-change vs cycle 0.
Work on AAACTG yielded a binding signal [1] of 1.1 ± 0.0398 fold-change vs cycle 0, a binding signal [2] of 1.2 ± 0.0458 fold-change vs cycle 0 and a binding signal [3] of 1.17 ± 0.0583 fold-change vs cycle 0.
In the case of CATAAA, the binding signal [1] is reported as 2.36 ± 0.2 fold-change vs cycle 0, the binding signal [2] is reported as 1.79 ± 0.0666 fold-change vs cycle 0 and the binding signal [3] is reported as 1.6 ± 0.121 fold-change vs cycle 0.
AACAGC gave a binding signal [1] of 0.555 ± 0.024 fold-change vs cycle 0, a binding signal [2] of 0.644 ± 0.0188 fold-change vs cycle 0 and a binding signal [3] of 0.761 ± 0.0273 fold-change vs cycle 0.
